PubChem BioAssay AID1159580 (chemical genetic matrix, 2015)
Values joined by “and” are separate entries in the source; they are usually repeats but may differ in a detail not shown here. Identical values can stand only once. Screen size: about 5,500 compounds; about 2,000 (36%) were called active. About 18% were inconclusive and are not listed. Cut-off read from the data, not from the text of the source: active = normalized growth mostly below about 0.91 (no sharp cut-off); inconclusive = no clear call, values can overlap the other calls; inactive = mostly above about 0.92. This is one part of the list.

Test: chemical genetic growth profiling, strain panel (AID 1159580);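 note: tested at 20 µM; growth read once vehicle control cultures reached saturation at 30 °C; 1 = growth at the plate median or of vehicle wells; lower values mean less growth of the strain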
Conditions: S. cerevisiae deletion strains, growth OD

Measured: normalized growth

Fc1ccc(C(c2ccc(F)cc2)N2CCN(C/C=C/c3ccccc3)CC2)cc1
active: locus YKL160W, strain elf1, hits give low values 0.168 | locus YKR026C, strain gcn3, hits give low values 0.412 | locus YKR091W, strain srl3, hits give low values 0.444 | locus YLL001W, strain dnm1, hits give low values 0.293 | locus YLL026W, hits give low values 0.257 | locus YLL041C, strain sdh2, hits give low values 0.41 | locus YLR027C, strain aat2, hits give low values 0.306 | locus YLR039C, strain RIC1, hits give low values 1.36 [resistant] | locus YLR221C, strain rsa3, hits give low values 0.18 | locus YLR258W, strain gsy2, hits give low values 0.32 | locus YLR262C, strain YPT6 (second series), hits give low values 0.749 | locus YLR320W, strain mms22, hits give low values 0.137 | locus YLR342W, strain FKS1, hits give low values 0.25 | locus YLR357W, strain rsc2, hits give low values 0.544 | locus YLR370C, strain arc18, hits give low values 0.226 | locus YML120C, strain ndi1, hits give low values 0.24 | locus YMR058W, strain fet3, hits give low values 0.266 | locus YMR125W, strain sto1, hits give low values 0.17 | locus YMR129W, hits give low values 0.222 | locus YMR205C, strain PFK2, hits give low values 0.332 | locus YMR231W, strain pep5, hits give low values 0.794 | locus YNL071W, strain lat1, hits give low values 0.119
inactive: locus YJR075W, strain HOC1, hits give low values 0.952 | locus YKL009W, strain mrt4, hits give low values 0.965 | locus YKL068W, hits give low values 0.982 | locus YKL085W, strain MDH1 (second series), hits give low values 0.974 | locus YKL085W, strain MDH1, hits give low values 0.974 | locus YKL190W, strain CNB1, hits give low values 0.974 | locus YKR001C, strain vps1, hits give low values 0.972 | locus YLR058C, strain SHM2, hits give low values 0.981 | locus YLR102C, strain apc9, hits give low values 0.988 | locus YLR113W, strain HOG1, hits give low values 0.963 | locus YLR262C, strain YPT6, hits give low values 1.34 | locus YLR268W, strain sec22, hits give low values 0.933 | locus YLR330W, strain CHS5, hits give low values 0.988 | locus YLR342W, strain FKS1 (second series), hits give low values 0.981 | locus YLR371W, strain rom2, hits give low values 0.969 | locus YLR384C, strain iki3, hits give low values 0.957 | locus YLR418C, strain cdc73, hits give low values 0.993 | locus YML016C, strain PPZ1, hits give low values 0.992 | locus YML032C, strain rad52, hits give low values 0.948 | locus YML124C, strain tub3, hits give low values 0.991 | locus YMR078C, strain ctf18, hits give low values 0.966 | locus YMR223W, strain ubp8, hits give low values 0.988 | locus YMR263W, strain SAP30, hits give low values 0.968 | locus YMR307W, strain GAS1, hits give low values 1.28 and 0.996 | locus YNL067W, strain RPL9B, hits give low values 0.964
